Test results from the antibiotic and cytotoxicity screens of Wong et al. (2023).
Out of some 39,000 compounds screened, about 3,300 (8.5%) were called active. Shown is part of a subset that was picked to be rich in actives.

Test system: HepG2
Assay: cytotoxicity call (relative viability < 0.9)
Conditions: 10 µM

Row | Compound | cytotoxicity call
1 | NC(=O)Cn1nnc(-c2ccccc2)n1 | inactive
2 | Cc1ccc(S(=O)(=O)Nc2cccc3c2O[C@@H](CN(C)S(=O)(=O)c2ccc(F)cc2)[C@@H](C)CN([C@@H](C)CO)C3=O)cc1 | inactive
3 | C[C@@H]1CCCCO[C@H](CN(C)C(=O)Nc2ccc(F)cc2)[C@H](C)CN([C@@H](C)CO)C(=O)c2cc(NS(=O)(=O)c3ccc(F)cc3)ccc2O1 | inactive
4 | COC(=O)Nc1nc2cc(C(=O)c3ccccc3)ccc2[nH]1 | active
5 | COc1ccc(NC(=O)Nc2ccc3c(c2)C(=O)N([C@H](C)CO)C[C@H](C)[C@H](CN(C)Cc2ccc(Cl)c(Cl)c2)O3)cc1 | active
6 | C[C@@H]1CCCCO[C@@H](CN(C)CC2CCCCC2)[C@@H](C)CN([C@@H](C)CO)C(=O)c2cc(NC(=O)C3CCCCC3)ccc2O1 | active
7 | COc1ccc(S(=O)(=O)N(C)C[C@H]2Oc3c(NC(=O)Nc4cccc5ccccc45)cccc3C(=O)N([C@H](C)CO)C[C@H]2C)cc1 | inactive
8 | Cc1ccc(S(=O)(=O)N(C)C[C@@H]2OCCCC[C@H](C)Oc3ccc(NS(=O)(=O)c4ccc(Cl)cc4)cc3C(=O)N([C@@H](C)CO)C[C@@H]2C)cc1 | active
9 | Cc1ccc(S[C@]2(C(=O)NC(C)C)CC(=O)N(Cc3cc(C(F)(F)F)cc(C(F)(F)F)c3)[C@@H]2c2ccc(CO)cc2)cc1 | inactive
10 | CN(C)S(=O)(=O)N1C[C@H]2C[C@H](C(=O)Nc3cccnc3)[C@@H](C1)O2 | inactive
11 | O=C1OCC=C[C@H]2O[C@@]34C=CCN(CCN5CCOCC5)C(=O)[C@H]3N(CCCCCCO)C(=O)[C@@H]4[C@@H]12 | inactive
12 | C[C@@H]1CCCCO[C@@H](CN(C)S(=O)(=O)c2ccc(Cl)cc2)[C@H](C)CN([C@H](C)CO)C(=O)c2cc(NS(=O)(=O)c3ccc(Cl)cc3)ccc2O1 | active
13 | C[C@H](CO)N1C[C@H](C)[C@H](CN(C)Cc2ccc(Cl)c(Cl)c2)Oc2ccc(NC(=O)Nc3ccc(F)cc3)cc2C1=O | active
14 | CN(C)C(=O)C[C@H]1CC[C@H]2[C@@H](COC[C@H](O)CN2S(=O)(=O)c2ccccc2)O1 | inactive
15 | CCOC(=O)CC(=O)N1CCSC1COc1ccccc1OC (centres undefined) | active
16 | C[C@@H]1CN([C@@H](C)CO)S(=O)(=O)c2ccc(C3=CCCCC3)cc2O[C@H]1CN(C)C(=O)C1CCOCC1 | inactive
17 | C[C@@H]1CCCCO[C@H](CN(C)C(=O)Nc2cccc3ccccc23)[C@@H](C)CN([C@@H](C)CO)C(=O)c2cc(NS(=O)(=O)c3ccccc3)ccc2O1 | inactive
18 | C[C@H](CO)N1C[C@H](C)[C@H](CN(C)S(C)(=O)=O)Oc2c(NC(=O)Nc3ccccc3)cccc2C1=O | inactive
19 | Cl.N=C(NN=Cc1ccc(Cl)cc1)NN=Cc1ccc(Cl)cc1 | inactive
20 | Cc1noc(C)c1S(=O)(=O)N(C)C[C@@H]1OCCCC[C@@H](C)Oc2ccc(NC(=O)Nc3ccccc3)cc2C(=O)N([C@@H](C)CO)C[C@@H]1C | inactive
21 | Cc1ccc(S(=O)(=O)Nc2ccc3c(c2)C(=O)N([C@@H](C)CO)C[C@H](C)[C@@H](CN(C)C(=O)Nc2ccc(F)cc2)OCCCC[C@@H](C)O3)cc1 | inactive
22 | CCOc1ccc2nc(S(N)(=O)=O)sc2c1 | inactive
23 | C[C@@H]1CCCCO[C@@H](CN(C)CC2CCCCC2)[C@@H](C)CN([C@@H](C)CO)C(=O)c2cc(NC(=O)Nc3ccc4c(c3)OCO4)ccc2O1 | active
24 | CCCCN1CNC(=S)NC1 | active
25 | O=C(C[C@@H]1C[C@@H]2c3cc(NS(=O)(=O)c4ccc(F)cc4)ccc3O[C@@H]2[C@@H](CO)O1)NCCN1CCCCC1 | inactive
26 | COc1ccccc1CNC(=O)C[C@@H]1C[C@@H]2c3cc(NC(=O)NC4CCCC4)ccc3O[C@@H]2[C@@H](CO)O1 | inactive
27 | O=c1[nH]ncn1-c1ccccc1 | inactive

Row | Compound | cytotoxicity call
28 | C[C@H](CO)N1C[C@H](C)[C@H](CN(C)C(=O)Nc2ccc(F)cc2)OCCCC[C@H](C)Oc2ccc(NC(=O)C3CCCCC3)cc2C1=O | inactive
29 | C[C@H]1CN([C@@H](C)CO)C(=O)c2cc(Br)cnc2O[C@H]1CN(C)S(=O)(=O)c1ccccc1 | inactive
30 | COc1ccc(CN(C)C[C@@H]2OCCCC[C@@H](C)Oc3ccc(NS(=O)(=O)c4ccc(F)cc4)cc3C(=O)N([C@H](C)CO)C[C@H]2C)cc1 | inactive
31 | C[C@@H]1CN([C@H](C)CO)S(=O)(=O)c2ccc(-c3ccc(F)cc3)cc2O[C@@H]1CN(C)C(=O)C1CCOCC1 | inactive
32 | Cc1ccc(S(=O)(=O)N(C)C[C@@H]2Oc3ccc(NC(=O)CCCN(C)C)cc3CC(=O)N([C@H](C)CO)C[C@H]2C)cc1 | inactive
33 | CCOC(=O)CCCCCC(=O)Nc1ccc2c(c1)C(=O)N([C@H](C)CO)C[C@@H](C)[C@@H](CN(C)C(=O)CCC(F)(F)F)OCCCC[C@H](C)O2 | inactive
34 | COC(=O)[C@@H](Cc1ccccc1)N[C@H](/C=C/C1CC1)[C@@H](O)CCn1cc(-c2ccc(C(=O)NO)s2)nn1 | active
35 | COc1ccc(S(=O)(=O)Nc2ccc3c(c2)C(=O)N([C@H](C)CO)C[C@H](C)[C@@H](CN(C)Cc2ccc(Oc4ccccc4)cc2)O3)cc1 | active
36 | NC(=O)N/N=C/c1ccc([N+](=O)[O-])o1 | inactive
37 | C[C@H]1CN([C@@H](C)CO)C(=O)c2cccc(NC(=O)NC3CCCCC3)c2O[C@H]1CN(C)Cc1ccc(C(=O)Nc2ccccc2N)cc1 | inactive
38 | CCNC(=O)C[C@H]1C=C[C@@H](NC(=O)C2CCOCC2)[C@H](CO)O1 | inactive
39 | Cc1noc(C)c1S(=O)(=O)Nc1cccc2c1O[C@H](CN(C)Cc1ccncc1)[C@H](C)CN([C@@H](C)CO)C2=O | inactive
40 | C[C@H](CO)N1C[C@H](C)[C@H](CN(C)Cc2ccc(Cl)c(Cl)c2)Oc2c(NC(=O)Nc3ccc4c(c3)OCO4)cccc2C1=O | inactive
41 | N#CCCn1nc2c(c1N)CCC2 | inactive
42 | C[C@H]1CN([C@@H](C)CO)C(=O)Cc2cc(NC(=O)CCC(F)(F)F)ccc2O[C@@H]1CN(C)S(=O)(=O)c1ccccc1 | inactive
43 | C[C@@H]1CN([C@H](C)CO)S(=O)(=O)c2ccc(C#Cc3ccc(F)cc3)cc2O[C@H]1CN(C)C(=O)CN(C)C | active
44 | Cc1ccc(S(=O)(=O)N(C)C[C@H]2OCCCC[C@H](C)Oc3ccc(NC(=O)Cc4ccccc4)cc3C(=O)N([C@@H](C)CO)C[C@@H]2C)cc1 | active
45 | C[C@H](CO)N1C[C@H](C)[C@H](CN(C)C(=O)Nc2ccc3c(c2)OCO3)OCCCC[C@H](C)Oc2ccc(NC(=O)c3ccncc3)cc2C1=O | inactive
46 | Cc1noc(C)c1NC(=O)N(C)C[C@H]1Oc2ncc(C#CCC(C)C)cc2C(=O)N([C@@H](C)CO)C[C@H]1C | inactive
47 | COc1ccc(S(=O)(=O)N(C)C[C@@H]2OCCCC[C@H](C)Oc3ccc(NC(=O)Nc4ccc(C(F)(F)F)cc4)cc3C(=O)N([C@@H](C)CO)C[C@@H]2C)cc1 | active
48 | C[C@@H]1CCCCO[C@@H](CN(C)CC2CC2)[C@@H](C)CN([C@H](C)CO)C(=O)c2cc(NC(=O)Nc3ccc(C(F)(F)F)cc3)ccc2O1 | active
49 | C[C@H](CO)N1C[C@H](C)[C@H](CN(C)S(=O)(=O)c2ccc(C#N)cc2)Oc2ncc(-c3ccc(F)cc3)cc2C1=O | inactive
50 | C[C@@H]1CCCCO[C@H](CN(C)Cc2ccc(C(F)(F)F)cc2)[C@@H](C)CN([C@H](C)CO)C(=O)c2cc(NC(=O)C3CCCCC3)ccc2O1 | active
51 | C[C@H](CO)N1C[C@H](C)[C@H](CN(C)S(=O)(=O)c2cn(C)cn2)Oc2c(NC(=O)C3CCCCC3)cccc2C1=O | inactive
52 | C[C@H]1CN([C@@H](C)CO)C(=O)Cc2cc(NC(=O)Nc3ccc(F)cc3)ccc2O[C@H]1CN(C)Cc1ccc(-c2ccccc2)cc1 | active
53 | CC1(C)CCC2(C(=O)O)CCC3(C)C(=CCC4C5(C)CCC(O)C(C)(C)C5CCC43C)C2C1 (centres undefined) | inactive
54 | C[C@@H]1CCCCO[C@@H](CN(C)S(=O)(=O)c2ccc(F)cc2)[C@H](C)CN([C@H](C)CO)C(=O)c2cc(NC(=O)NC3CCCCC3)ccc2O1 | active
